Our source for the outcome and AC50 values is PubChem BioAssay (EPA / NIEHS).

Assay [1] can be described thus: ATG_GLI_CIS: Attagene CIS-FACTORIAL HepG2 Assay for human Zinc Finger Protein GLI1 (AID 2282945). The following applies: HepG2, Attagene cis-factorial reporter mRNA, GLI element; actives raise or lower the signal. Put shortly: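 HepG2 cells transiently transfected with cis-promoter multiplexed reporter units report endogenous transcription factor activity. After 24 h chemical exposure, reporter mRNA was quantified by RT-PCR, 6-FAM labelling, HpaI digestion and capillary electrophoresis, with bidirectional fitting against DMSO.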

Assay [2] deals with Bile acid receptor (Homo sapiens) (UniProt Q96RI1). In words: ATG_IR1_CIS: Attagene CIS-FACTORIAL HepG2 Assay for human Nuclear Receptor Subfamily 1 Group H Member 4 (NR1H4), IR1 submotif (AID 2282946). The following applies: IR1 reporter transcription, actives raise or lower the signal. Put shortly:
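Readout: reporter transcript levels by RT-PCR with fluorescent capillary electrophoresis, from HepG2 cells transiently transfected with multiplexed cis-regulated reporters and dosed 24 h. Gain- or loss-of-signal fitted versus DMSO negative control.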

Assay [3] is described as follows: ATG_GRE_CIS: Attagene CIS-FACTORIAL HepG2 Assay for human Glucocorticoid Response Elements (GRE) (AID 2282947). Conditions: HepG2 GRE cis-reporter, Attagene multiplex mRNA; actives raise or lower the signal. An outline of the steps: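 HepG2, transient cis-reporter transfection, 24 h. Reporter mRNA: RT-PCR then CE, fluorescence. Fit both directions vs DMSO.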
The nature of assay [4]: ATG_ISRE_CIS: Attagene CIS-FACTORIAL HepG2 Assay for human Interferon Regulatory Factor 1 (IRF1) binding to an Interferon-Stimulated Response Element (ISRE) (AID 2282948). The following applies: HepG2 ISRE cis-reporter (Attagene), mRNA transcription readout; actives raise or lower the signal. Put shortly: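 Endogenous transcription factor activity read as reporter transcript abundance via RT-PCR and capillary electrophoresis. HepG2 cells transiently transfected, 24 h chemical exposure. Gain or loss fitted against DMSO baseline.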

The nature of assay [5]: ATG_M_32_CIS: Attagene CIS-FACTORIAL HepG2 Assay for M32 Transcription Factor (Internal Marker) (AID 2282949).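 Also: background control marker of the multiplexed CIS panel rather than a real target.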 The following applies: HepG2 Attagene cis-factorial M32 reporter, mRNA; actives raise or lower the signal. Put shortly:
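Transient MRTU transfection of HepG2; 24 h compound treatment; TriZol RNA, oligo(dT) RT, reporter PCR, 6-FAM primer extension, HpaI cut, CE. Gain/loss of signal vs DMSO.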

Assay [6] concerns the target Hepatocyte nuclear factor 6 (Homo sapiens) (UniProt Q9UBC0). The assay can be described thus: ATG_HNF6_CIS: Attagene CIS-FACTORIAL HepG2 Assay for human Hepatocyte Nuclear Factor 6 (HNF6) (AID 2282952). The following applies: HepG2 Attagene cis-factorial HNF6 reporter transcription; actives raise or lower the signal. Put shortly:
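Activity values derive from bidirectional fitting against DMSO of reporter mRNA levels, measured by capillary electrophoresis of labelled RT-PCR products from HepG2 cells exposed 24 h.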

Assay [7] deals with Heat shock factor protein 1 (Homo sapiens) (UniProt Q00613). In words: ATG_HSE_CIS: Attagene CIS-FACTORIAL HepG2 Assay for human Heat Shock Transcription Factor 1 (HSE) (AID 2282953). The following applies: HepG2 HSE cis-reporter, Attagene RNA transcription; actives raise or lower the signal. An outline of the steps: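 Using HepG2 with transfected cis-driven reporter constructs, compound effects on endogenous factor activity are scored as reporter mRNA change at 24 h. Detection: RT-PCR, HpaI digestion, capillary electrophoresis; bidirectional fitting to DMSO.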

A short description of assay [8]: ATG_MRE_CIS: Attagene CIS-FACTORIAL HepG2 Assay for human Metal Responsive Element (MRE) (AID 2282954). The following applies: HepG2 MRE cis-reporter transcription, Attagene multiplex; actives raise or lower the signal. Put shortly:
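Readout: capillary electrophoresis of 6-FAM-labelled, HpaI-digested RT-PCR reporter products. System: HepG2 cells carrying transient multiplexed cis reporters, dosed 24 h. Analysis: bidirectional fit, DMSO baseline.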

Assay [9] in a line: ATG_M_06_CIS: Attagene CIS-FACTORIAL HepG2 Assay for M06 Transcription Factor (Internal Marker) (AID 2282950). The following applies: HepG2 Attagene CIS-FACTORIAL M06 internal marker reporter; actives raise or lower the signal. An outline of the steps:
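One of many multiplexed endpoints: HepG2 reporter mRNA after 24 h dosing, detected by RT-PCR and capillary electrophoresis fluorescence; gain or loss of signal analysed against DMSO.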

For assay [10], the target named is Hypoxia-inducible factor 1-alpha (Homo sapiens) (UniProt Q16665). The assay can be described thus: ATG_HIF1a_CIS: Attagene CIS-FACTORIAL HepG2 Assay for human Hypoxia Inducible Factor 1 (HIF1A) (AID 2282951). The following applies: HepG2 Attagene cis-factorial HIF1a reporter transcription; actives raise or lower the signal. Put shortly: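 Endogenous-TF cis reporter readout, human HepG2 cells, 24 h incubation; mRNA detected via RT-PCR and capillary electrophoresis fluorescence; DMSO-normalised bidirectional fitting.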

The source made the active and inactive calls. The calls were made as follows: active = hit-call score of the fitted dose curve at least 0.9, where 1 is the maximum; inactive = score below 0.9.

Bile acid receptor (Homo sapiens), sequence (Q96RI1 whole entry, looked up): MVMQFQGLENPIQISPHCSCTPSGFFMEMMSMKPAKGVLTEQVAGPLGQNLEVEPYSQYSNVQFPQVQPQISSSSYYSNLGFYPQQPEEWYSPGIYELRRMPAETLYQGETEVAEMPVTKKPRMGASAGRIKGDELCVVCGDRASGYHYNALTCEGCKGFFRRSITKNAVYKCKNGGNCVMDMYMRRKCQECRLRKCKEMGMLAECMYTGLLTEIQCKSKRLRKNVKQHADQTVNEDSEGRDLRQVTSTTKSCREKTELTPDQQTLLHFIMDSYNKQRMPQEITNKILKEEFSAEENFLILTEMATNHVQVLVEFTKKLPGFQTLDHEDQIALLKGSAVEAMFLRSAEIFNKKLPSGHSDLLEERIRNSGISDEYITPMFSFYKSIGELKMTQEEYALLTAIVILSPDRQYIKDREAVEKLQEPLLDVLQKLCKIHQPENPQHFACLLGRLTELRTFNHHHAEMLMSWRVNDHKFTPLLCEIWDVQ
Hypoxia-inducible factor 1-alpha (Homo sapiens), sequence (Q16665 whole entry, looked up): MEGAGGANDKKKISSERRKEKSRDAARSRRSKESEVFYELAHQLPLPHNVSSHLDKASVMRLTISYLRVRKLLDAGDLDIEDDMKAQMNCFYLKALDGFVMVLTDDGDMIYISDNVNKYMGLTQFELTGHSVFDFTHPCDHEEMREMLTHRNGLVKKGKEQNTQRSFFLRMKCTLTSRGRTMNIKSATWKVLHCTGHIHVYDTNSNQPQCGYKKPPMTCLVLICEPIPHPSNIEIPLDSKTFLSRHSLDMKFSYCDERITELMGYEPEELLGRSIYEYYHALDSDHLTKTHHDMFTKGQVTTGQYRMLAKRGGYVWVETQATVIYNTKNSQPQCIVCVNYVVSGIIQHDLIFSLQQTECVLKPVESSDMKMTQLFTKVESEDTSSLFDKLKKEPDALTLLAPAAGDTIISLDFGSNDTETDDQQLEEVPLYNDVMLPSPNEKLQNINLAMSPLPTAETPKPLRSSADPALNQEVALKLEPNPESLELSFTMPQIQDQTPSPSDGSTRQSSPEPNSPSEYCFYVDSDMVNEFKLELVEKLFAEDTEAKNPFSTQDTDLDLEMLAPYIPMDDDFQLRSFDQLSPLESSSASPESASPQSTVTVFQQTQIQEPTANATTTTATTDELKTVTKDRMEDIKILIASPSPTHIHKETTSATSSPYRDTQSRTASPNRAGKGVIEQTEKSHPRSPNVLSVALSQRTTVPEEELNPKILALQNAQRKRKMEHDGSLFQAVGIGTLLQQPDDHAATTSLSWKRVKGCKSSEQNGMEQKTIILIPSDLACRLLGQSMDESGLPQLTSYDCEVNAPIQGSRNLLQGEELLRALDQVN
Hepatocyte nuclear factor 6 (Homo sapiens), sequence (Q9UBC0 whole entry, looked up): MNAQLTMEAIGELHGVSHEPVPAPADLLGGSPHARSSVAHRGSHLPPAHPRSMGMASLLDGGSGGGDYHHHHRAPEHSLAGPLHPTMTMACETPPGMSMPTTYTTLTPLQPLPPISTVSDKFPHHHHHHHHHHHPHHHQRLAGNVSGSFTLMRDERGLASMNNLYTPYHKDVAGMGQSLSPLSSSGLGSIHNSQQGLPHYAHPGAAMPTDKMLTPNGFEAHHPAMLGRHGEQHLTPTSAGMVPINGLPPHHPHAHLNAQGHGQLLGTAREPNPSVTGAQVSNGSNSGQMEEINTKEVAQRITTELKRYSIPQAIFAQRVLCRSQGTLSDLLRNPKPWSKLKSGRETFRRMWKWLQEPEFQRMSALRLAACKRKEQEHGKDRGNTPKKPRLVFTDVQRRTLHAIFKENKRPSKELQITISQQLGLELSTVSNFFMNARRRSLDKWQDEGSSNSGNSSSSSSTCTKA
Heat shock factor protein 1 (Homo sapiens), sequence (Q00613 whole entry, looked up): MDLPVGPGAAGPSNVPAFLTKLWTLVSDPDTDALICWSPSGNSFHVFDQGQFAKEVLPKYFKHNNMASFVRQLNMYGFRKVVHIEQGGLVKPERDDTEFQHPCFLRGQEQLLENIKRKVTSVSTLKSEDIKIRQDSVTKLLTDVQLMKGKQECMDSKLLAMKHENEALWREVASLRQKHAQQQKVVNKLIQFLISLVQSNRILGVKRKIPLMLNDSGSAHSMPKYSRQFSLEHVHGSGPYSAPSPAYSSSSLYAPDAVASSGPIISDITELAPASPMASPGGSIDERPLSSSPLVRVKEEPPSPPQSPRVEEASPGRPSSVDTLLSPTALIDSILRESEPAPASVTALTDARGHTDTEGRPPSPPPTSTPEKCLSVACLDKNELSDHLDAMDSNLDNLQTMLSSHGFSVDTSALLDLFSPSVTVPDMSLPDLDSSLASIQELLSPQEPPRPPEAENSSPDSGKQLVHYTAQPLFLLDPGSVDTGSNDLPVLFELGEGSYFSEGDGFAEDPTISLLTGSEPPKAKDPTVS

In the case of `CCO[Si](CCC#N)(OCC)OCC`, the molecule was called inactive in [1], in assay [2], in [3], in assay [4], in assay [5] and in [6]. Also, the result in assay [7] and in assay [8] was inactive.
Turning to `CCC(=O)OC/C=C(\C)CCC=C(C)C`, the outcome in assay [1], in [2], in assay [3], in assay [4], in assay [5] and in [9] was inactive. For the same molecule, the molecule was classed as inactive in [6], in assay [7] and in assay [8].
Consider `CCCCCCCCOS(=O)(=O)O`, for which the molecule was classed as inactive in [1], in [2], in assay [3], in assay [4], in assay [5] and in [9]. For the same molecule, the molecule was classed as inactive in [6], in assay [7] and in assay [8].
For `CCOc1ccc(NC(C)=O)cc1`, the molecule was classed as inactive in [1], in assay [2], in [3], in assay [4], in assay [5] and in assay [10]. The result in assay [6], in assay [7] and in assay [8] was inactive.
Regarding `CCOCC(C)O` (stereo unspecified), the call in assay [1], in assay [2], in assay [3], in [4], in assay [5] and in assay [6] was inactive. The call in assay [7] and in assay [8] was inactive.
Take `CCCCCCOC(C)=O`: the outcome in [1], in assay [2], in assay [3], in [4], in assay [5] and in [9] was inactive. The result in assay [10], in assay [6] and in assay [8] was inactive.
In the case of `CCC(=O)OC(C)(C)C1CC=C(C)CC1` (stereo unspecified), the result in assay [1], in [2], in assay [4], in assay [5], in assay [9] and in [10] was inactive. Further, the outcome in assay [6], in assay [7] and in assay [8] was inactive.
On to `CC(=O)C1C(=O)C=C(C)OC1=O` (stereo unspecified), for which the result in assay [1], in assay [2], in assay [3], in assay [4], in assay [5] and in assay [9] was inactive. Besides, the result in assay [10], in assay [6], in [7] and in assay [8] was inactive.
Turning to `NC(N)=S`, the molecule was classed as inactive in [1], in [2], in assay [3], in assay [4], in assay [5] and in assay [9]. The result in assay [10], in assay [6] and in assay [8] was inactive.
For the molecule `CC(=O)c1ccc(O)cc1`, the call in assay [1], in assay [2], in assay [3], in assay [4], in assay [5] and in [9] was inactive. Further, the molecule was classed as inactive in assay [6], in assay [7] and in assay [8].
For the molecule `CC=CC(=O)C1=C(C)C=CCC1(C)C`, the call in assay [1], in assay [2], in assay [3], in assay [4], in [5] and in assay [9] was inactive. In addition, the molecule was called inactive in assay [10], in assay [6], in assay [7] and in assay [8].
For `COc1ccc2[nH]cc(CCNC(C)=O)c2c1`, the call in [1], in assay [2], in assay [3], in assay [4], in assay [5] and in assay [9] was inactive. In addition, the molecule was classed as inactive in [6], in assay [7] and in assay [8].
For `CC1=CCC(C(C)(C)O)CC1` (stereo unspecified), the molecule was called inactive in assay [1], in assay [2], in assay [4], in assay [5], in assay [9] and in assay [10]. Also, the result in [6] and in [7] was inactive.
For the molecule `CCC(C)(CCCC(C)C)OC(C)=O` (stereo unspecified), the molecule was classed as inactive in assay [1], in assay [2], in [3], in assay [4], in assay [5] and in [10]. The call in assay [6], in [7] and in assay [8] was inactive.
Take `CC(=O)c1ccc2ccccc2c1`: the call in assay [1], in [2], in assay [3], in assay [4], in [5] and in [10] was inactive. The call in assay [6], in assay [7] and in [8] was inactive.
As to `CCCCOCC(C)OCC(C)O` (stereo unspecified), the result in assay [1], in assay [2], in assay [4], in [5], in assay [9] and in assay [10] was inactive. Moreover, the result in assay [6], in assay [7] and in assay [8] was inactive.
For orientation: AC50 means the midpoint of the concentration-response curve, whichever way the signal moves. `CCC(C)(C)c1cc(O)c(C(C)(C)CC)cc1O`: the AC50 in assay [1] is 6.82 µM (active); in assay [2], 24.2 µM (active); in assay [3], 24.8 µM (active); in assay [4], 20.2 µM (active); in assay [10], 10.7 µM (active); in assay [6], 30 µM (active). Further, the figures for the AC50 in assay [7] and in [8] were 49.3 µM (active) and 16.2 µM (active), respectively. The molecule was called inactive in [5].
Take `CC12CCC(C1)C(C)(C)C2O` (stereo unspecified): the outcome in [1], in [2], in [4], in assay [5], in assay [9] and in assay [10] was inactive. Further, the outcome in assay [6] and in assay [7] was inactive.
Take `CCc1cccc(O)c1`: the call in [1], in assay [2], in [4], in assay [5], in assay [9] and in [10] was inactive. The molecule was classed as inactive in [6], in [7] and in [8].
For the molecule `OCCCO`, the result in assay [1], in [3], in [4], in assay [5], in [9] and in assay [10] was inactive. Also, the molecule was classed as inactive in [6], in assay [7] and in assay [8].
Turning to `CCCCCCC(O)CCOC(C)=O` (stereo unspecified), the molecule was called inactive in assay [1], in assay [2], in [4], in assay [5], in [9] and in assay [6]. The call in assay [7] and in assay [8] was inactive.
For `CCC(C)(C)C1CCC(OC)CC1` (stereo unspecified), the outcome in assay [1], in assay [2], in assay [4], in assay [5], in assay [10] and in assay [6] was inactive. In addition, the result in assay [7] and in [8] was inactive.
Consider `CC(O)CN` (stereo unspecified), for which the outcome in assay [1], in assay [3], in assay [4], in assay [5], in assay [9] and in assay [10] was inactive. In assay [6], the molecule was called inactive.
For `c1ccc(OCCOc2ccccc2)cc1`, the molecule was called inactive in assay [1], in assay [3], in assay [4], in assay [5], in [9] and in assay [6]. Also, the molecule was called inactive in assay [7]. For the same molecule, in assay [10], the concentration at half-maximal activity (AC50) was 26.4 µM (active).
Regarding `CC(C)=CCCC(C)=CC(=O)O`, the call in assay [1], in assay [3], in [4], in [5], in assay [9] and in [10] was inactive. The molecule was called inactive in assay [6], in assay [7] and in [8].
As for `CC(=O)c1cccnc1`, the call in assay [1], in assay [3], in assay [4], in [5], in [9] and in assay [10] was inactive. The outcome in assay [6] was inactive.
`Cc1cc(O)c(C)c(C)c1O`: the outcome in [1], in assay [3], in assay [4], in [5], in assay [9] and in assay [10] was inactive. Further, the call in [6] and in [7] was inactive.
As to `CC(=O)CCc1ccc(O)cc1`, the molecule was called inactive in [1], in assay [3], in assay [4], in [5], in [9] and in assay [10]. The molecule was called inactive in assay [6] and in assay [7].
